# Columns and labels:
# Experiment in all cases: thermal shift delta Tm vs DMSO control; higher = stronger stabilization (binding)
# Details in all cases: 12.5 µM; protein concentration 2 µM
# [1] = compound: C/C(O)=C(\C#N)C(=O)Nc1cc(Br)ccc1Br
# How it was run: (§1)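 Rice kinase domain constructs were expressed in E. coli, purified, and tested by differential scanning fluorimetry with compound added in DMSO. Each well of a 96-well plate held 19.5 μl of 2 μM kinase in 100 mM potassium phosphate pH 7.5, 150 mM NaCl, 10% glycerol and 5 × SYPRO Orange, and fluorescence was read from 25°C to 95°C at 0.05°C/s. The melting temperature shift is the mean of triplicates, taken against protein with DMSO alone after Boltzmann fitting.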
# [2] = compound: CC(C)(C)c1cc(C=C(C#N)C#N)cc(Br)c1O
# How it was run: as §1
# Tyrphostin 9 = compound: CC(C)(C)c1cc(C=C(C#N)C#N)cc(C(C)(C)C)c1O [Tyrphostin 9]
# How it was run: as §1
# Aurora A Inhibitor I = compound: CCN1CCN(C(=O)Cc2ccc(Nc3ncc(F)c(Nc4ccc(C(=O)Nc5ccccc5Cl)cc4)n3)cc2)CC1 [Aurora A Inhibitor I]
# How it was run: as §1
# Picropodophyllin (PPP) = compound: COc1cc([C@@H]2c3cc4c(cc3[C@H](O)[C@H]3COC(=O)[C@@H]23)OCO4)cc(OC)c1OC [Picropodophyllin (PPP)]
# How it was run: as §1
# Anisomycin = compound: COc1ccc(C[C@H]2NC[C@H](O)[C@H]2OC(C)=O)cc1 [Anisomycin]
# How it was run: as §1
# [3] = compound: COc1ccc(N(C(=O)Oc2c(C)cccc2C)c2ccnc(Nc3ccc(N4CCN(C)CC4)cc3)n2)c(OC)c1
# How it was run: as §1
# [4] = compound: COc1ccc2c(c1)/C(=C/c1cnc[nH]1)C(=O)N2
# How it was run: as §1
# [5] = compound: Cc1ccccc1-n1c(Cn2ncc3c(N)ncnc32)nc2cccc(C)c2c1=O
# How it was run: as §1
# [6] = compound: O=c1[nH]c2ccc(Cl)cc2c(N[C@@H]2CN3CCC2CC3)c1-c1nc2ccccc2[nH]1
# How it was run: as §1
# [7] = compound: Cn1cc(C2=C(c3cn(C4CCN(Cc5ccccn5)CC4)c4ccccc34)C(=O)NC2=O)c2ccccc21
# How it was run: as §1
# Sequence of LOC_OS01G52050-cb004 (as listed by the source): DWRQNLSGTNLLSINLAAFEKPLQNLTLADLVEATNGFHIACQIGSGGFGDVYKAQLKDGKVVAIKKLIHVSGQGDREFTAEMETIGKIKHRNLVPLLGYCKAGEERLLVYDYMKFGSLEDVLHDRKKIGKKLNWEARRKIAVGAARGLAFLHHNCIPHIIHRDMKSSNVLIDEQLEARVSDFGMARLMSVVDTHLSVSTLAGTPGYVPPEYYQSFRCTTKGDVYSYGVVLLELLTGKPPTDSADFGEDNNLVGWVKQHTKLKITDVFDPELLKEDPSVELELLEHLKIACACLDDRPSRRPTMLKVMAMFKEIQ
# Sequence of LOC_OS06G22820-cb001 (as listed by the source): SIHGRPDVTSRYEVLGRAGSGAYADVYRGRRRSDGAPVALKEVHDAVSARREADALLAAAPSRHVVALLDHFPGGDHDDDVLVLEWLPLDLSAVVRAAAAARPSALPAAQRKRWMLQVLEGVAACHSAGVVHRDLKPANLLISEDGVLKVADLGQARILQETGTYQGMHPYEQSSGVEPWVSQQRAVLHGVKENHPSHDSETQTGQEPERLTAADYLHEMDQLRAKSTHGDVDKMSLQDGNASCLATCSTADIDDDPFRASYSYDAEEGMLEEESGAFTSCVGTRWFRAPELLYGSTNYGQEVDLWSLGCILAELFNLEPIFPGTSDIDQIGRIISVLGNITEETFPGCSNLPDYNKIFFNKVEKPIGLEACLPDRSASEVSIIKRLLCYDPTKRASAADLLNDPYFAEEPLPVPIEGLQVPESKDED
Target,thermal shift delta Tm [1],thermal shift delta Tm [2],thermal shift delta Tm (Tyrphostin 9),thermal shift delta Tm (Aurora A Inhibitor I),thermal shift delta Tm (Picropodophyllin (PPP)),thermal shift delta Tm (Anisomycin),thermal shift delta Tm [3],thermal shift delta Tm [4],thermal shift delta Tm [5],thermal shift delta Tm [6],thermal shift delta Tm [7]
LOC_OS02G14120-cb001,0.47 °C,0.92 °C,3.24 °C,8.23 °C,0.5 °C,0.58 °C,0.02 °C,4.75 °C,-0.47 °C,7.91 °C,
LOC_OS03G50810-cb003,0.73 °C,0.71 °C,0.82 °C,3.94 °C,0.16 °C,0.59 °C,0.9 °C,3.03 °C,0.23 °C,5.29 °C,1.38 °C
LOC_OS05G16824-cb004,2.14 °C,-1.4 °C,-0.97 °C,7.48 °C,-3.09 °C,-4.31 °C,1.29 °C,8.5 °C,-1.77 °C,15.4 °C,2.01 °C
LOC_OS01G14860-cb001,1.32 °C,1.24 °C,3.15 °C,3.95 °C,0.29 °C,-0.05 °C,0.07 °C,5.78 °C,-0.1 °C,7.87 °C,
LOC_OS03G50450-cb001,1.25 °C,0.89 °C,1.36 °C,6.04 °C,0.03 °C,0.61 °C,0.76 °C,1.49 °C,0.18 °C,2.51 °C,0.07 °C
LOC_OS01G63280-cb003,0.5 °C,0.9 °C,2.28 °C,0.22 °C,-0.03 °C,0.15 °C,0.38 °C,4.22 °C,-0.3 °C,0.81 °C,
LOC_OS01G52050-cb004,0.91 °C,2.42 °C,3.34 °C,1.73 °C,-0.26 °C,0.12 °C,-0.12 °C,4.67 °C,-0.06 °C,9.73 °C,
LOC_OS05G30820-cb001,0.57 °C,1.27 °C,0.84 °C,1.39 °C,0.41 °C,0.89 °C,0.33 °C,0.99 °C,0.5 °C,0.98 °C,0.82 °C
LOC_OS01G60330-cb001,1.6 °C,1.56 °C,4.55 °C,12.3 °C,0.72 °C,0.77 °C,1.23 °C,4.72 °C,-0.01 °C,10.8 °C,
LOC_OS05G07850-cb002,1.58 °C,4.65 °C,0.08 °C,12.2 °C,-0.91 °C,0.21 °C,7.34 °C,8.01 °C,-0.57 °C,8.76 °C,2.26 °C
LOC_OS01G67340-cb003,1.03 °C,0.32 °C,-0.32 °C,0.7 °C,0.12 °C,0.35 °C,0.5 °C,4.84 °C,-0.48 °C,2.48 °C,0 °C
LOC_OS01G02750-cb003,1.62 °C,1.02 °C,6.7 °C,0.26 °C,0.88 °C,0.6 °C,0.82 °C,2.97 °C,0.47 °C,4.52 °C,-0.47 °C
LOC_OS05G28520-cb001,1.13 °C,0.45 °C,1.67 °C,0.67 °C,0.07 °C,0.12 °C,0.27 °C,0.94 °C,-0.36 °C,0.32 °C,3.85 °C
LOC_OS01G10900-cb004,1.47 °C,-0.04 °C,3.61 °C,0.91 °C,0.63 °C,0.16 °C,0.15 °C,1.02 °C,0.1 °C,0.03 °C,
LOC_OS06G22820-cb001,0.73 °C,1.01 °C,1.56 °C,-0.07 °C,0.27 °C,0.57 °C,0.55 °C,0.55 °C,0.41 °C,0.64 °C,1 °C
LOC_OS03G04050-cb001,0.96 °C,0.99 °C,0.99 °C,0.02 °C,0.1 °C,0.72 °C,0.67 °C,0.53 °C,0.27 °C,0.52 °C,0.69 °C
LOC_OS03G27990-cb004,0.81 °C,0.8 °C,0.88 °C,1.5 °C,0.02 °C,0.47 °C,0.54 °C,1.69 °C,-0.07 °C,3.66 °C,0.11 °C
LOC_OS01G48390-cb002,0.77 °C,0.72 °C,2.01 °C,4.11 °C,0.19 °C,0.33 °C,-0.27 °C,1.32 °C,0.11 °C,1.21 °C,
LOC_OS01G13800-cb001,0.83 °C,2.05 °C,1.92 °C,0.32 °C,-0.49 °C,0.17 °C,0.12 °C,0.49 °C,0.06 °C,-0.04 °C,

# Source: the supplement of paper PMC9694430
